# Results: PubChem BioAssay (EPA / NIEHS)
# “And” between values parts separate entries of the source, which are not always exact repeats. Equal entries are not always repeated. Results filed as inconclusive are left out. The source made the active and inactive calls. How the source made its calls, unless noted: active means hit-call score of the fitted dose curve at least 0.9, where 1 is the maximum; inconclusive means response in the unintended direction; inactive means score below 0.9.
# Columns and labels:
# [1] = molecular target: rat CYP1A2, Cyp1a2 (gene 24297) (UniProt P04799); assay: NVS_ADME_rCYP1A2: NovaScreen (NVS) CYP450-related Enzyme Activity (ADME) Assay for rat CYP1A2 (AID 2283115)
# rat CYP1A2, Cyp1a2 (gene 24297), sequence (P04799 whole entry, looked up): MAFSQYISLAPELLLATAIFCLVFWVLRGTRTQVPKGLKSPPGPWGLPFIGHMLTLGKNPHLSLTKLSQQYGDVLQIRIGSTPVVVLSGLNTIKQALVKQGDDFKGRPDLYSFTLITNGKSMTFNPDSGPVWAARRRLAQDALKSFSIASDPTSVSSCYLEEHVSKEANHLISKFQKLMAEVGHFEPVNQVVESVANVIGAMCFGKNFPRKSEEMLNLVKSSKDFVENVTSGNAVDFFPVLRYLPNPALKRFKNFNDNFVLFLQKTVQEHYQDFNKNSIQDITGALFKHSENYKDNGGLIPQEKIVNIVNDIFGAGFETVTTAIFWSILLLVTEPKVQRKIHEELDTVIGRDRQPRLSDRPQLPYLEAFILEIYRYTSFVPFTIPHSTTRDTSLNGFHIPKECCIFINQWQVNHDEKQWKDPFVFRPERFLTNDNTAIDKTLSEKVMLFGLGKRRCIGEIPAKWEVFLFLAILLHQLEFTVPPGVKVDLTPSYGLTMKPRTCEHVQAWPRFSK
# Summary of the method: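 Primary testing ran in duplicate at 10 uM, with actives re-tested across concentration series. Fluorescence intensity from substrate turnover by recombinant protein, measured 1 hour post-dosing, with signal loss scored against acetonitrile vehicle.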
# [2] = molecular target: rat CYP2D1, Cyp2d1 (gene 266684) (UniProt P10633); assay: NVS_ADME_rCYP2D1: NovaScreen (NVS) CYP450-related Enzyme Activity (ADME) Assay for rat CYP2D1 (AID 2283122)
# rat CYP2D1, Cyp2d1 (gene 266684), sequence (P10633 whole entry, looked up): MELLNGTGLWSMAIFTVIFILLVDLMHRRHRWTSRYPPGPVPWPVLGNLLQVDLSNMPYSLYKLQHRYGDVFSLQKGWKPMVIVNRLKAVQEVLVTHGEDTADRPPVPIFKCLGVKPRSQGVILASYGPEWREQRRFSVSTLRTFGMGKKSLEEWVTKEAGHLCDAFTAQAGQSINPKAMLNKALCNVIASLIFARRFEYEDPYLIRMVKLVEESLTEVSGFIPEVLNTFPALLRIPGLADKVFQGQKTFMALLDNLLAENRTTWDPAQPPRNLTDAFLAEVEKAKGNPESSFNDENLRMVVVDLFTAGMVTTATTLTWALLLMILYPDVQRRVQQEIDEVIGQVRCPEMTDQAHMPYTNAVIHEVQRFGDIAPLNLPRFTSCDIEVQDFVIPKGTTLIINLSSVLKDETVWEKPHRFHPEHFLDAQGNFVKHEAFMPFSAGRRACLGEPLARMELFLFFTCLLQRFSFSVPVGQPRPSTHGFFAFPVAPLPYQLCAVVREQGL
# Summary of the method: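 Rat CYP2D1 enzyme activity measured by fluorescence intensity in a cell-free format, 0.75 h post-dosing, acetonitrile as negative control. Screening at 10 uM in duplicate, with actives followed in concentration series up to 20 uM.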
# [3] = system: rat CYP3A1, gene 25642; assay: NVS_ADME_rCYP3A1: NovaScreen (NVS) CYP450-related Enzyme Activity (ADME) Assay for rat CYP3A1 (AID 2283126)
# Summary of the method: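 Compounds went first at 10 uM duplicate, then to series with 20 uM maximum. Fluorescence from substrate turnover by the recombinant enzyme was measured 0.5 h post-dosing, inhibition scored against acetonitrile vehicle.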
# [4] = molecular target: human AMP-activated Protein Kinase, alpha 1 (AMPKa1), PRKAA1 (gene 5562) (UniProt Q13131); assay: NVS_ENZ_hAMPKa1: NovaScreen (NVS) Enzymatic Assay for human AMP-activated Protein Kinase, alpha 1 (AMPKa1) (AID 2283130)
# Summary of the method: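 Compounds were screened in duplicate at 25 uM, and those reaching ~30% inhibition were titrated up to 50 uM. The enzyme was recombinant human AMPKα1, and kinase turnover was read by fluorescence/mobility shift 1 h post-dosing as loss of signal versus DMSO.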
# [5] = molecular target: Caspase-1 (Homo sapiens) (UniProt P29466); assay: NVS_ENZ_hCASP1: NovaScreen (NVS) Enzymatic Assay for human Caspase 1 (CASP1) (AID 2283132)
# Caspase-1 (Homo sapiens), sequence (P29466 whole entry, looked up): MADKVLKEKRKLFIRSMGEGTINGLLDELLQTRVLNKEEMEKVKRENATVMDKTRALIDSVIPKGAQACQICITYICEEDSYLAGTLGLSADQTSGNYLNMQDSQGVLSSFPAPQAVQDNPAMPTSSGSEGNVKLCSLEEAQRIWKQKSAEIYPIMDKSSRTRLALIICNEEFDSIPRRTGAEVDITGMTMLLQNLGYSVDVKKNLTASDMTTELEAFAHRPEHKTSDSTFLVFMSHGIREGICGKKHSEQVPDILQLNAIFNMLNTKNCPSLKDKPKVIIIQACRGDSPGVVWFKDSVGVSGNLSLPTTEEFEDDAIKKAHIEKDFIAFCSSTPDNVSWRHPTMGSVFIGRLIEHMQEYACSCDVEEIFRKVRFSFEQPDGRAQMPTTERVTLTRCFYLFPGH
# Summary of the method: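 Compounds were first tested in duplicate at 25 uM, with follow-up concentration series up to 50 uM. The bacterially expressed enzyme was read by fluorescence at 1 h post-dosing. Signal loss versus DMSO baseline indicates reduced enzyme activity.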
# [6] = molecular target: rat CYP2A2, Cyp2a2 (gene 24895) (UniProt P15149); assay: NVS_ADME_rCYP2A2: NovaScreen (NVS) CYP450-related Enzyme Activity (ADME) Assay for rat CYP2A2 (AID 2283116)
# rat CYP2A2, Cyp2a2 (gene 24895), sequence (P15149 whole entry, looked up): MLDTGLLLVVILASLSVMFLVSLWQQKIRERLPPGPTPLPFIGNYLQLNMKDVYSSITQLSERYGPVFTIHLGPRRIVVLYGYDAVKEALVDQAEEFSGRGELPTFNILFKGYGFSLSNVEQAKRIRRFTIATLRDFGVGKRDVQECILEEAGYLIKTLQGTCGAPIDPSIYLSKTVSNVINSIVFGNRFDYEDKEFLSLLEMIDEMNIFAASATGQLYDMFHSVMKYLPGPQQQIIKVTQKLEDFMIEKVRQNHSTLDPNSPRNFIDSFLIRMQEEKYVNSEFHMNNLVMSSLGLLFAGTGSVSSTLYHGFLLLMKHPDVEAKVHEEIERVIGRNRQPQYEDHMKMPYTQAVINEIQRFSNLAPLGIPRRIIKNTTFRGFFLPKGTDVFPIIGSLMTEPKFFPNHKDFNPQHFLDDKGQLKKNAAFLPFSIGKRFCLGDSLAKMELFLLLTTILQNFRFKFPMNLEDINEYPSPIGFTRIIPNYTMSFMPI
# Summary of the method: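 Compounds first tested in duplicate at 10 uM, then in singleton concentration series up to 20 uM when over threshold. Activity of the recombinant enzyme read by fluorescence at 0.2 h, normalised to acetonitrile vehicle.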
# [7] = system: rat CYP2B1, gene 24300; assay: NVS_ADME_rCYP2B1: NovaScreen (NVS) CYP450-related Enzyme Activity (ADME) Assay for rat CYP2B1 (AID 2283117)
# Summary of the method: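 Cell-free fluorescence enzyme assay, recombinant rat CYP2B1, 0.75 h after dosing. Single-concentration duplicates at 10 uM preceded concentration series (max 20 uM) for actives; acetonitrile as negative-control baseline.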
# [8] = molecular target: rat CYP2C11, Cyp2c11 (gene 29277) (UniProt P08683); assay: NVS_ADME_rCYP2C11: NovaScreen (NVS) CYP450-related Enzyme Activity (ADME) Assay for rat CYP2C11 (AID 2283118)
# rat CYP2C11, Cyp2c11 (gene 29277), sequence (P08683 whole entry, looked up): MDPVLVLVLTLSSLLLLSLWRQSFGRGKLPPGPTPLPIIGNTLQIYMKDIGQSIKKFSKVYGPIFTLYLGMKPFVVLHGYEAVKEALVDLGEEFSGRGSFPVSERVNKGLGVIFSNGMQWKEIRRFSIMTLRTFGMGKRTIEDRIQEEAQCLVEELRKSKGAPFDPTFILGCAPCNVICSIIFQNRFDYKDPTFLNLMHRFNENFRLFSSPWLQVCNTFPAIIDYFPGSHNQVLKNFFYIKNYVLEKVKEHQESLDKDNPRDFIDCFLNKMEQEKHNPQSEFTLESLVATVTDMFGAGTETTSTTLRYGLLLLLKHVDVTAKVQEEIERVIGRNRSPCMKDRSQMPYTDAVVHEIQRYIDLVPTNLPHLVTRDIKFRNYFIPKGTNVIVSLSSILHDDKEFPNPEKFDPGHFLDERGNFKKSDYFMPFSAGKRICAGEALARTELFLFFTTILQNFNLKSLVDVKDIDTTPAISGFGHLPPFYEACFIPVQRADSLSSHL
# Summary of the method: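 Screened first at 10 uM in duplicate, hits followed by concentration-response. Recombinant rat enzyme activity monitored by fluorescence 0.33 h post-dosing, normalised to acetonitrile negative control.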
# [9] = molecular target: rat CYP2C12, Cyp2c12 (gene 25011) (UniProt P11510); assay: NVS_ADME_rCYP2C12: NovaScreen (NVS) CYP450-related Enzyme Activity (ADME) Assay for rat CYP2C12 (AID 2283119)
# rat CYP2C12, Cyp2c12 (gene 25011), sequence (P11510 whole entry, looked up): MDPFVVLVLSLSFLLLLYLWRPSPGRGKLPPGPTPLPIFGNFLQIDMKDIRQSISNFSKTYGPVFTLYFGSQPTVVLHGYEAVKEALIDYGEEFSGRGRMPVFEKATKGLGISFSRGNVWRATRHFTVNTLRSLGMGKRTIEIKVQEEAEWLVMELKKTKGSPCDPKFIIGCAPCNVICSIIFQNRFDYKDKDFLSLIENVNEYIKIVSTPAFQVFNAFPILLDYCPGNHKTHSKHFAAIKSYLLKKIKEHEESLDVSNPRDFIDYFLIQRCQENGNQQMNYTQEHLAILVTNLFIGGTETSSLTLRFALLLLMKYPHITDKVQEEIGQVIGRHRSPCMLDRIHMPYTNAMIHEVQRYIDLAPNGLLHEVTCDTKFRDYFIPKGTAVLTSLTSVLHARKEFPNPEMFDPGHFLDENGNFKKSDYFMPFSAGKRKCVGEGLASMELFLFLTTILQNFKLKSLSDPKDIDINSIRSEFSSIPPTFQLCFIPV
# Summary of the method: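 Fluorescent-substrate turnover by recombinant rat CYP2C12, measured at 0.5 h, normalized to acetonitrile vehicle. Chemicals screened first at a single 10 uM concentration in duplicate, with concentration series for actives.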
# [10] = molecular target: rat CYP2A1, Cyp2a1 (gene 24894) (UniProt P11711); assay: NVS_ADME_rCYP2A1: NovaScreen (NVS) CYP450-related Enzyme Activity (ADME) Assay for rat CYP2A1 (AID 2283114; active means hit-call score of the fitted dose curve at least 0.9, where 1 is the maximum; inactive means score below 0.9)
# rat CYP2A1, Cyp2a1 (gene 24894), sequence (P11711 whole entry, looked up): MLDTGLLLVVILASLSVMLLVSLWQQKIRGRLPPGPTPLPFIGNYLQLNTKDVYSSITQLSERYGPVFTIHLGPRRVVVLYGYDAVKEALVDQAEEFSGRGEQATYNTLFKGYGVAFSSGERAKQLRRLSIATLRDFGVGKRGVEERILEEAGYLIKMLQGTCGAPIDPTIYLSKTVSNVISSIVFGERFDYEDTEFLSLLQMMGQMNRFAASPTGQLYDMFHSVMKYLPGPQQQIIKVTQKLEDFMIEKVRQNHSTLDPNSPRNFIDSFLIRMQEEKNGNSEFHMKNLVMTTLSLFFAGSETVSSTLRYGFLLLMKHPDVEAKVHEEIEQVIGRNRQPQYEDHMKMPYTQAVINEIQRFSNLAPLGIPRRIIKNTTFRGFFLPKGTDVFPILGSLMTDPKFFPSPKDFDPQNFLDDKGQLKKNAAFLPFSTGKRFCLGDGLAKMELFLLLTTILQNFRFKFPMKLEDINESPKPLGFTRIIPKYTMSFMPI
# Summary of the method: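 Cell-free fluorescence enzyme-activity read on recombinant rat CYP2A1, taken 0.75 h post-dosing. Compounds were screened in duplicate at 10 uM, then hits tested in concentration series (max 20 uM); inhibition scored relative to acetonitrile baseline.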
# [11] = molecular target: rat CYP2D2, Cyp2d26 (gene 25053) (UniProt P10634); assay: NVS_ADME_rCYP2D2: NovaScreen (NVS) CYP450-related Enzyme Activity (ADME) Assay for rat CYP2D2 (AID 2283124)
# rat CYP2D2, Cyp2d26 (gene 25053), sequence (P10634 whole entry, looked up, canonical isoform): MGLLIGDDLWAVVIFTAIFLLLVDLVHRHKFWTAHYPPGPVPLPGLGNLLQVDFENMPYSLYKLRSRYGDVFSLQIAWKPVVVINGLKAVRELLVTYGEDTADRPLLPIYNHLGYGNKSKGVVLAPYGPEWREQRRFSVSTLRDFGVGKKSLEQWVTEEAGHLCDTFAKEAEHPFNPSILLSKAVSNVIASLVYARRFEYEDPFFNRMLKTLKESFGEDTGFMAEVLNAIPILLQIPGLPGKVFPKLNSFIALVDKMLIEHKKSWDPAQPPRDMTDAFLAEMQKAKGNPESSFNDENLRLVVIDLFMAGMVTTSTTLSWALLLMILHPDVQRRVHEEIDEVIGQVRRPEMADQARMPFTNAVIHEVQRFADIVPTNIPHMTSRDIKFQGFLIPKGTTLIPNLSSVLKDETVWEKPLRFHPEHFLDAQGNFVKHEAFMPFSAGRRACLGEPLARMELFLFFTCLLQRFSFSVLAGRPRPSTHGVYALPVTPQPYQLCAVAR
# Summary of the method: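 Single-concentration duplicate testing at 10 uM, followed by concentration-response (top 20 uM) for chemicals passing threshold. Enzyme activity of the recombinant rat isoform measured by fluorescence after 0.75 h, acetonitrile as baseline.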
# [12] = system: rat CYP2C6, gene 293989; assay: NVS_ADME_rCYP2C6: NovaScreen (NVS) CYP450-related Enzyme Activity (ADME) Assay for rat CYP2C6 (AID 2283120)
# Summary of the method: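 Compounds first tested in duplicate at 10 uM, hits (e.g. 30% inhibition) re-run in singleton dose series to a 20 uM top concentration. Enzyme activity of recombinant rat CYP2C6 measured via fluorescent substrate turnover after 1 h; acetonitrile baseline.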
# [13] = molecular target: human Acetylcholinesterase (AChE), ACHE (gene 43) (UniProt P22303); assay: NVS_ENZ_hAChE: NovaScreen (NVS) Enzymatic Assay for human Acetylcholinesterase (AChE) (AID 2283129)
# human Acetylcholinesterase (AChE), ACHE (gene 43), sequence (P22303 whole entry, looked up): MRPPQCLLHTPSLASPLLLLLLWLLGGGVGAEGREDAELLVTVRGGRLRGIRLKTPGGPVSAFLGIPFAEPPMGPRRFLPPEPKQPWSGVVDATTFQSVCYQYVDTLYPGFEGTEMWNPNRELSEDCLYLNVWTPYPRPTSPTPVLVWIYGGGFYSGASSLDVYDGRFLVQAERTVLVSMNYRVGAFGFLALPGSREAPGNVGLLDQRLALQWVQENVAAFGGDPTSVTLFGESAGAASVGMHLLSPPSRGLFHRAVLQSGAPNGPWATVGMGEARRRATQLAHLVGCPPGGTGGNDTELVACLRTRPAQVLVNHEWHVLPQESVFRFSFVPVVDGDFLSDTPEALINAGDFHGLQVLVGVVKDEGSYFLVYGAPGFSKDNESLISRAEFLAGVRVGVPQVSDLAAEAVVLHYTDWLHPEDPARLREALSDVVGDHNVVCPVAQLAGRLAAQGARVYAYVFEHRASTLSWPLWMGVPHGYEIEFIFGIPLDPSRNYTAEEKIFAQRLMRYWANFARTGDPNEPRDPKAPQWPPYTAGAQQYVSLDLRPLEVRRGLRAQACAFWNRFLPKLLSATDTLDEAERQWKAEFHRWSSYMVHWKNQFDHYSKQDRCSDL
# Summary of the method: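 Actives from a duplicate single-point screen (25 uM) were followed up in concentration series. Enzyme activity read by absorbance (colorimetric) 0.33 hour after dosing, cell-free, normalized to DMSO, with loss of signal scored.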
structure (smiles),measurement,setting,value
Cc1cc(C2CC2)nc(Nc2ccccc2)n1,outcome,[1],inactive
same,AC50,[2],6.96 µM (active)
same,AC50,[3],10.7 µM (active)
same,outcome,[4],inactive
same,outcome,[5],inactive
CCc1cccc(C)c1N(C(=O)CCl)C(C)COC (centres undefined),AC50,[6],5.57 µM (active)
same,AC50,[7],6430 nM (active)
same,AC50,[3],6.49 µM (active)
O=[N+]([O-])c1cc(C(F)(F)F)c(Cl)c([N+](=O)[O-])c1Nc1ncc(C(F)(F)F)cc1Cl,AC50,[8],2.91 µM (active)
same,outcome,[9],inactive
C#CC(C)(C)NC(=O)c1cc(Cl)cc(Cl)c1,AC50,[10],1.43 µM (active)
same,outcome,[5],inactive
CC(C1CC1)C(O)(Cn1cncn1)c1ccc(Cl)cc1 (centres undefined),AC50,[10],4.58 µM (active)
same,AC50,[6],56.8 nM (active) and 76.2 nM (active)
same,AC50,[7],401 nM (active) and 1.61 µM (active)
same,AC50,[8],1.69 µM (active)
same,AC50,[9],3.71 µM (active)
same,AC50,[11],3.14 µM (active) and 4.54 µM (active)
same,AC50,[3],0.384 µM (active)
CN(C)C(=O)Nc1cccc(C(F)(F)F)c1,AC50,[10],4.33 µM (active)
CCOC(=O)CC(SP(=O)(OC)OC)C(=O)OCC (centres undefined),outcome,[10],inactive
same,outcome,[6],inactive
same,outcome,[7],inactive
same,AC50,[8],8.37 µM (active)
same,AC50,[12],5.32 µM (active)
same,outcome,[11],inactive
same,outcome,[3],inactive
same,outcome,[13],inactive
C[Si](Cn1cncn1)(c1ccc(F)cc1)c1ccc(F)cc1,AC50,[10],1.39 µM (active)
same,AC50,[6],0.0595 µM (active)
same,AC50,[7],37.1 nM (active)
same,AC50,[8],0.25 µM (active)
same,AC50,[9],4.13 µM (active)
same,AC50,[12],0.519 µM (active)
same,AC50,[2],4.3 µM (active)
same,AC50,[11],1.87 µM (active)
same,AC50,[3],1.23 µM (active)
CCCSP(=O)(OCC)Oc1ccc(Br)cc1Cl (centres undefined),outcome,[1],inactive
same,AC50,[8],0.226 µM (active)
same,AC50,[12],8.28 µM (active)
same,AC50,[11],8.58 µM (active)
same,AC50,[3],9.45 µM (active)
same,AC50,[13],7.93 µM (active)
CC(C)N(C(=O)SCC(Cl)=C(Cl)Cl)C(C)C,outcome,[6],inactive
same,outcome,[7],inactive
CC1(C(=O)Nc2ccc(O)c(Cl)c2Cl)CCCCC1,AC50,[10],1.8 µM (active)
CCOP(=S)(OCC)Oc1ccc([N+](=O)[O-])cc1,AC50,[10],5.89 µM (active)
same,AC50,[7],559 nM (active)
same,AC50,[8],2.93 µM (active)
same,AC50,[9],6.18 µM (active)
same,AC50,[12],0.108 µM (active)
same,AC50,[2],10 µM (active)
same,outcome,[11],inactive
same,AC50,[3],6.9 µM (active)
